Pol iota inh: blocks human DNA polymerase iota activity; hit rate 1% among 390,000; Potency, µM (doses to about 115 µM), without a hit: top-dose activity, negative = inhibition, hits mostly inhibitors; AID 588590; Q9UNA4; Pol iota fluorescent replication assay, 10 min
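Pol iota at 10 nM preincubated 15 min with compounds at room temperature; reaction started with fluorescent substrate, 50 nM final. Fluorescence read kinetically at 0 and 10 min; buffer-only wells as negative control.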
FEN1 inh: blocks human flap endonuclease 1 | AID 588795 | Potency, µM (top dose mostly 114 µM), without a hit: top-dose activity change, negative = inhibition, most hits filed as inhibitors | hit rate 0.35% among 390,000 | P39748 | Recombinant FEN1 flap cleavage, fluorescence, 15 min; further: on the % scale 0 is the no-effect control and ±100 the full control effect; nearly all actives have a fitted effect of over 65% in size
Target sequence (P39748 whole entry, looked up): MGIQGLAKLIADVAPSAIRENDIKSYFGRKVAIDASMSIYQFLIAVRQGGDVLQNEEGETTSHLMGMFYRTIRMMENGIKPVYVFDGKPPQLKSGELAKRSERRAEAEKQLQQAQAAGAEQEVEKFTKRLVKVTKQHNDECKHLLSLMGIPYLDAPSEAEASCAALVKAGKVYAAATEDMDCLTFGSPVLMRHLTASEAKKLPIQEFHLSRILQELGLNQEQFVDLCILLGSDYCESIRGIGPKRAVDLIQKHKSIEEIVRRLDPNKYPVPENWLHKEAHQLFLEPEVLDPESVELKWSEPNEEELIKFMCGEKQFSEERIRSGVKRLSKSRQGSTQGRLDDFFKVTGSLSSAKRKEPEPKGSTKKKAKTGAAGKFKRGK
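Quantitative HTS format: each compound was titrated, incubated with 10 nM nuclease for 15 min at room temperature, then challenged with flap substrate at 50 nM final. Signal change over 15 min gave concentration–effect curves.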
WRN helicase inh: WRN helicase (human) inhibition; Q14191; WRN helicase unwinding, fluorescent forked duplex, kinetic; Potency, µM (series often up to 114 µM), without a hit: at the highest dose activity change, negative = inhibition, hits mostly inhibitors; hit rate 0.46% among 360,000; further: on the % scale 0 is the no-effect control and ±100 the full control effect; nearly all actives have a fitted effect of over 55% in size
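Enzyme (20 nM final) and test compound sit together 15 min at room temperature before substrate addition. Substrate is a single-forked duplex oligonucleotide (100 nM) labelled with fluorophore and quencher, with 2 mM ATP; helicase unwinding raises red fluorescence, read kinetically.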
Pol eta inh: blocks human DNA polymerase eta activity | recombinant Pol eta, fluorescent DNA replication assay | Q9Y253 | Potency, µM (top dose mostly 114 µM), for the others: top-dose activity change, negative = inhibition, hits mostly inhibitors | hit rate 1.2% among 390,000; further: on the % scale 0 is the no-effect control and ±100 the full control effect
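Fluorescent replication assay: 50 nM final substrate added after a 15 min room-temperature compound preincubation with 10 nM enzyme. Signal taken at 0 min and again at 10 min.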
Pol beta inh: DNA polymerase beta (human) inhibition. AID 485314. Potency, µM (doses to about 114 µM), inactives show at the highest dose activity change, negative = inhibition, most hits filed as inhibitors. hit rate 1.3% among 340,000. Pol beta primer extension/strand displacement, fluorescence kinetic; further: on the % scale 0 is the no-effect control and ±100 the full control effect
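Human Pol beta at 10 nM; strand-displacement substrate 50 nM final. Compound exposure 15 min at room temperature before start, reaction 10 min at room temperature.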
Pol kappa inh: blocks human DNA polymerase kappa activity. purified Pol kappa, fluorescent DNA synthesis assay, 10 min. Potency, µM (top dose mostly 107 µM), for inactives: top-dose activity, negative = inhibition, hits mostly inhibitors. hit rate 0.53% among 400,000; further: on the % scale 0 is the no-effect control and ±100 the full control effect
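10 nM Pol kappa was preincubated with compounds for 15 min at room temperature. Reaction started with 50 nM (final) substrate. Fluorescence read kinetically at 0 and 10 min.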
* marks the source's active call; other numbers are inactive results; ? = inconclusive; nt = no result shown; [ ] = remark or other dose. Most compounds without a hit are left out; they make up all but 2.4% or so of the library. The call rests on the fitted dose curve; in most records, active means well fitted curve in the direction sought with a large enough effect; inconclusive means small, poorly fitted or top-dose-only effect, or another doubt; inactive means no such curve, though single readings can be large; an effect the other way counts as inactive or inconclusive. Potency means the concentration at half of the fitted maximal effect.

SMILES | Pol iota inh | FEN1 inh | WRN helicase inh | Pol eta inh | Pol beta inh | Pol kappa inh
O=C1C(C=Nc2ccccc2)=C(O)c2ccccc21 | 19.5% | 3.2% | -0.9% | 10.2% | 40.9% | 0.1%
O=C(COC(=O)c1ccc(S(=O)(=O)NCc2ccco2)cc1)NCCC1=CCCCC1 | ? | -5.5% | -7.1% | ? | 44.7µM* | ?
c1ccc(-c2oc3ncnc(NCCCN4CCOCC4)c3c2-c2ccccc2)cc1 | 12.0% | -18.6% | -1.0% | 2.2% | 0.7% | -7.4%
CN(CC(=O)Nc1ccc(Cl)c(C(F)(F)F)c1)C(=O)Cn1cc([N+](=O)[O-])ccc1=O | 21.4% | 11.3% | -3.8%[11.6 µM] | 79.4µM* | nt | 3.5%
CCOc1ccc2oc(C(=O)NNC(=O)c3ccccc3O)c(C)c2c1 | ? | 0.9% | 0.7%[11.6 µM] | 79.4µM* | nt | -23.3%
COc1ccc(C(=O)COC(=O)C2CC3CCCC(C2)C3=O)cc1Br (stereo not drawn) | 22.2% | -2.3% | 5.4% | -11.5% | nt | 0.8%
COc1ccc(NC(=O)N2CCC3(CC2)CCN(C(=O)c2cccc(F)c2)CC3)cc1 | nt | nt | nt | nt | nt | 8.8%[60.1 µM]
O=C(O)c1ccc2c(c1)C(=O)N(N1C(=O)c3ccccc3C1=O)C2=O | 18.4% | -5.4% | -21.8% | -3.9% | 25.1µM* | -11.7%
COc1ccc(-c2ccc3c(=O)cc(-c4ccsc4)oc3c2)cn1 | 22.4µM* | 50.1µM* | 50.1µM* | ? | nt | -16.5%
O=C(O)C1CC=CCC1C(=O)Nc1ccccc1 (stereo not drawn) | 10.4% | -3.2% | -7.5% | ? | 31.6µM* | -5.7%
Cc1ccc(-c2ccc(=O)n(CC(=O)NC(C)c3ccccc3)n2)cc1 (stereo not drawn) | -2.6% | 20.0% | nt | -21.5% | 1.6% | 0.0%[60.1 µM]
COc1cccc(-n2nnnc2S(C)(=O)=O)c1 | 14.2% | -11.9% | 50.1µM* | -4.4% | 7.7% | -15.6%
O=C(Nc1ccc(Cl)cc1Cl)c1cc(S(=O)(=O)N2CCC3(CC2)OCCO3)ccc1F | -6.5% | 15.2% | nt | 4.6% | -0.9% | -7.5%[60.1 µM]
C#CCCc1cocc1/C=[N+](\[O-])c1ccc(C(=O)OCC)cc1 | 35.5µM* | -20.2% | -9.0% | 2.7% | nt | ?
COc1cc(/C=C(\C#N)C(=O)Nc2nnc(C(F)(F)F)s2)ccc1OCc1ccc(C(F)(F)F)cc1C(F)(F)F | nt | ? | nt | nt | nt | 6.7µM*
CCn1c(CSc2nccn2C)nc2cc(C(=O)O)ccc21 | ? | -8.0% | 79.4µM* | ? | -16.2% | -3.2%
O=C(Cc1ccccc1Cl)NO | -9.4% | -0.9% | nt | nt | nt | 7.1%
O=C(O)Cc1ccccc1C(=O)O | 8.2% | 4.9% | 5.5% | -18.6% | 0.4% | -5.7%
COc1cc(OC)c(/C=C/c2cc(/C=C/c3c(OC)cc(OC)cc3OC)[n+](C)c3ccccc23)c(OC)c1 | -18.4% | 14.1µM* | nt | nt | nt | -9.7%
c1ccc(CN(Cc2ccco2)C(c2ccncc2)c2nnnn2C2CCCC2)cc1 (stereo not drawn) | ? | ? | ? | 44.7µM* | 16.2% | ?
O=C(NCc1ccco1)c1cc2c(s1)CCCCC2 | ? | 5.9% | -12.9% | -19.2% | 28.2µM* | -18.8%
CCOc1ccc(/C=C/c2nc(C#N)c(Nc3ccc(OCC)cc3)o2)cc1 | 27.7% | -8.1% | nt | -17.0% | 0.1% | -8.6%
O=S(=O)(Nc1nc(-c2sccc2Cl)cs1)c1cc(Cl)ccc1Cl | ? | -32.8% | ? | ? | 31.6µM* | -18.6%
O=C(O)CN1C(=O)/C(=C\c2ccccc2OCc2ccc(F)cc2)SC1=S | ? | -15.9% | -10.4%[11.6 µM] | ? | ? | -26.6%
COc1ccccc1N1CCN(C(=O)/C=C/c2ccco2)CC1 | -16.4% | 11.8% | -20.5%[57.1 µM] | ? | -0.5% | -24.2%
SMILES | Pol iota inh | FEN1 inh | WRN helicase inh | Pol eta inh | Pol beta inh | Pol kappa inh
Cc1cc(/C=C2/C(=O)NN(c3ccccc3)C2=O)c(C)n1-c1cccc(O)c1 | 56.2µM* | 8.3% | -4.4%[11.6 µM] | ? | ? | -32.7%
NC(=O)COc1ccccc1C(=O)Nc1ccccc1 | 40.9% | 13.8% | nt | nt | nt | -12.4%
Cc1ccn2c(=O)cc(COc3cccc(NC(=O)Nc4cccc(Cl)c4C)c3)nc2c1 | 2.4% | -6.9% | nt | -11.8% | -6.7% | -4.2%[60.1 µM]
COc1cccc(COCCN2CCN(S(=O)(=O)c3ccccc3)CCC2=O)c1 | 10.9% | -4.9% | nt | nt | nt | 8.0%
Cc1ccc(C2=NOC(=O)/C2=C\c2ccc(C)o2)cc1 | ? | ? | ? | 79.4µM* | 5.9% | -18.7%
CC(=O)c1cccc(-n2c(CCC(=O)O)ccc2-c2cccs2)c1 | 50.1µM* | -1.1% | ? | ? | ? | -33.7%
COC(=O)CCCC1=CC2=CC(=O)C(C)(OC(=O)c3cccs3)C(=O)C2=CN1CCCOC(C)C (stereo not drawn) | 25.1µM* | -21.5% | 4.0% | -16.9% | 15.8% | -3.8%
COc1ccc(S(=O)(=O)NCc2cccnc2)cc1NC(=O)c1ccccc1C | 39.8µM* | -13.8% | -22.0% | ? | nt | -27.6%
O=c1/c(=C\c2cccn2-c2ccccc2)sc2nc3ccccc3n12 | 19.4% | 0.5% | 6.8%[57.1 µM] | 4.8% | 9.0% | -1.1%
CCN(CC)CCNc1ncnc2c1[nH]c1ccc(OC)cc12 | nt | nt | nt | nt | -12.0% | nt
O=c1c2ccccc2sn1-c1ccc(F)cc1 | ? | 79.4µM* | -4.6%[11.6 µM] | 5.3% | nt | -2.3%
COc1ccccc1NC(=O)c1cccc(S(=O)(=O)N2CCOCC2)c1 | 7.0% | 37.7% | -8.9% | -15.8% | 0.1% | 0.0%
CS[C@@H]1SC[C@H]2C(=O)N(C)C(C(C)C)C(=O)OC[C@@H](NC(=O)c3cnc4ccccc4n3)C(=O)N[C@@H](C)C(=O)N(C)[C@H]1C(=O)N(C)C(C(C)C)C(=O)OC[C@@H](NC(=O)c1cnc3ccccc3n1)C(=O)N[C@@H](C)C(=O)N2C (stereo partly drawn) | nt | nt | nt | nt | nt | 21.2µM*
CC(=O)OCOC(c1ccc2ccccc2c1)P(=O)(OCOC(C)=O)OCOC(C)=O (stereo not drawn) | nt | nt | nt | nt | nt | 1.3%[19.4 µM]
COC(=O)CCC/C=C1/SCC(NC(=O)c2ccccc2)C1O (stereo not drawn) | ? | 2.4% | -32.9% | ? | -9.0% | ?
Cc1ccc(S(=O)(=O)SCCCSS(=O)(=O)c2ccc(C)cc2)cc1 | 3.8% | 3.8% | 50.1µM* | -11.9% | nt | -8.7%
CC(=O)c1ccc(OC(=O)c2nc(-c3ccccc3)oc2C)cc1 | ? | 9.9% | -22.8% | ? | 50.1µM* | -14.7%
CCOc1cc(/C=N/N=C(N)N)ccc1OCc1ccc(Cl)cc1 | 12.9% | 2.3% | -1.8% | -16.4% | 79.4µM* | 6.5%
Cc1ccc(/C=C2\C(=N)N3N=C(CC(=O)N4CCOCC4)SC3=NC2=O)o1 | ? | 12.6% | -33.7% | 28.2µM* | ? | ?
COc1ccc(C(=O)N(Cc2ccco2)Cc2cccs2)cc1 | 15.0% | 0.0% | nt | nt | nt | -12.1%

Bioassay records as filed in PubChem BioAssay.
